Assay [1] can be described thus: viability loss in pontine glioma line – cell-based, SU-DIPG-XVII, MIPE5.0, CellTiter-Glo, qHTS, dose response (AID 1347060; cut-off not given, nearly all actives have AC50 up to about 26 µM;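 note: cells exposed to compound for 48 hours before viability readout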). As to conditions: CellTiter-Glo ATP luminescence. In general terms: ATP-based viability assays read luminescence as a measure of living cells.
Assay [2] in a line: viability loss in pontine glioma line – cell-based, JHH-DIPG-1, MIPE4.0, CellTiter-Glo, qHTS, dose response (AID 1347062; cut-off not given, nearly all actives have AC50 up to about 27 µM;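 for AC50: cells exposed to compound for two days before readout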). As to conditions: JHH-DIPG-1 viability, CellTiter-Glo ATP luminescence.
A short description of assay [3]: viability loss in pontine glioma line – cell-based, SU-DIPG-IV, MIPE4.0, CellTiter-Glo, qHTS, dose response (AID 1347063; cut-off not given, nearly all actives have AC50 up to about 30 µM;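 note: compound exposure lasted 48 hours before the viability readout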). The conditions noted are these: CellTiter-Glo ATP luminescence.
Assay [4] in a line: viability loss in pontine glioma line – cell-based, SU-DIPG-XXV, MIPE5.0, CellTiter-Glo, qHTS, dose response (AID 1347065; cut-off not given, nearly all actives have AC50 up to about 26 µM;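 note: cells exposed to compound for 48 hours before ATP readout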). As to conditions: CellTiter-Glo ATP luminescence.
A short description of assay [5]: growth inhibition of DIPG cells – cell-based, MIPE4.0 library, CellTiter-Glo luminescence, qHTS (AID 1347066; cut-off not given, nearly all actives have AC50 up to about 30 µM;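 note: cells exposed to compound for 48 hours before readout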). The conditions noted are these: SU-DIPG-VI viability, CellTiter-Glo ATP luminescence.
Assay [6] in a line: JHH-DIPG-1 glioma cell viability, MIPE5.0 library, CellTiter-Glo luminescence, qHTS (AID 1347067; cut-off not given, nearly all actives have AC50 up to about 26 µM;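 note: cells exposed to compound for 48 hours before readout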). The conditions noted are these: JHH-DIPG-1 glioma viability, CellTiter-Glo ATP luminescence.
The nature of assay [7]: growth inhibition of DIPG cells – cell-based, MIPE5.0 library, qHTS (AID 1347068; cut-off not given, nearly all actives have IC50 up to about 30 µM;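 note: cells exposed to compound for 48 hours before viability readout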). The conditions noted are these: SU-DIPG-XXV viability. (Quantitative high-throughput screening tests each substance at several concentrations.)
Assay [8] in a line: viability loss with induced miR-34 in A549 – imaging, A549 dox-inducible miR-34, nuclei and caspase counts, primary screen (AID 1347080;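 active = compounds whose cell count with miR-34 switched on is under 0.7 times the count with it off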). As to conditions: A549 miR-34 inducible, Hoechst nuclei count, 48 h.
The nature of assay [9]: MELAS cybrid and Rieske KO viability enhancers – cell-based, MELAS cybrids, Rieske KO mouse fibroblasts, CellTiter-Glo, primary screen (AID 1508586;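 active = mean z-score across replicates of 1.96 or higher in either the MELAS or the Rieske mutant cell line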;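 note: z relative to plate mean and SD of compound and empty wells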). As to conditions: low glucose.
The nature of assay [10]: compounds altering HSF1 focus formation in cells – imaging, Selleck Cancer Library (AID 1347162; in the data active = plate-normalised HSF1 focus index below about 0.46). The conditions noted are these: human cells, HSF1 nuclear foci imaging, at 10 µM; SSMD: measured here: HSF1 foci SSMD mean; cell count: measured here: cell number; plate-normalised HSF1 focus index: stronger effect = lower value.
Assay [11] can be described thus: drug combination growth inhibition, ovarian cancer – cell-based, oncology-focused library, rucaparib conditional, profiling panel (AID 1508598). As to conditions: patient-derived ovarian cancer cells, CellTiter-Glo viability, 144 h, stronger effect = lower value.
Setting [12] is: stronger effect = lower value, cell number ratio, induced over uninduced.
[13] abbreviates: measured here: relative caspase fold change +Dox/-Dox.
Where [14] appears, read: measured here: total cells with miR-34 induction, stronger effect = lower value.
The mark [15] stands for this setting: measured here: total cells without miR-34 induction.
[16] abbreviates: MELAS cybrid survival, CellTiter-Glo 48 h, stronger effect = higher value.
[17] abbreviates: Rieske KO mouse fibroblast survival, CellTiter-Glo 72 h.

Records with an inconclusive call do not appear. Calls of active or inactive are those of the source.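 Rule for the calls, unless noted: active = normalized viability below 100% at a tested concentration; inactive = the rest.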

`C[C@H]1[C@H](OC(=O)CCC(=O)O)O[C@@H]2O[C@@]3(C)CC[C@H]4[C@H](C)CC[C@@H]1[C@@]24OO3`: the AC50 was 3.72 µM (active) in [1], 14.8 µM (active) in assay [2], 3.72 µM (active) in assay [3] and 13.2 µM (active) in [4]. In addition, the result in assay [5] was inactive.
As for `CC(C)(C)c1cc(C(C)(C)C)c(NC(=O)c2c[nH]c3ccccc3c2=O)cc1O`, the AC50 in assay [1] was 11.8 µM (active); in assay [4], 10.5 µM (active); in assay [6] it was 14.8 µM (active). Besides, the molecule was called inactive in assay [2], in assay [3] and in [5]. In assay [7], the half-inhibitory concentration (IC50) is 16.6 µM (active). Moreover, the fold change in [8] (setting [12]) was 0.893 (inactive); in [8] (setting [13]), 1.04. Also, the cell count in [8] (setting [14]) worked out at 5220; in assay [8] (setting [15]), 5840. The z-score in [9] (setting [16]) was -0.385 (inactive); in [9] (setting [17]), 0.598.
Consider `CC(C)c1cnn2c(NCc3ccccc3)cc(N[C@@H](CO)[C@H](O)CO)nc12`, for which the half-maximal activity concentration (AC50) in assay [1] was 0.263 µM (active); in [2] it was 0.418 µM (active); in assay [3] it was 0.187 µM (active); in assay [4], 0.235 µM (active); in [6], 0.417 µM (active). In addition, the IC50 in assay [7] is 0.468 µM (active).
For `NCC(=O)Nc1ccc(-n2nc(C(F)(F)F)cc2-c2ccc3c(ccc4ccccc43)c2)cc1`, the AC50 in assay [1] is 23.5 µM (active); in assay [2], 23.5 µM (active); in assay [3] it was 20.9 µM (active); in [5], 20.9 µM (active); in [6], 20.9 µM (active). For the same molecule, the results for the fold change in assay [8] (setting [12]) and in assay [8] (setting [13]) were 1.2 (inactive) and 0.441, respectively. The results for the cell count in assay [8] (setting [14]) and in [8] (setting [15]) were 2160 and 1800, respectively. Besides, the values for the z-score in [9] (setting [16]) and in [9] (setting [17]) were -0.432 (inactive) and -0.00325, respectively.
For the molecule `CC(C)C[C@H](NC(=O)CNC(=O)c1cc(Cl)ccc1Cl)B(O)O`, the concentration at half-maximal activity (AC50) in assay [1] was 0.166 µM (active); in assay [2], 0.166 µM (active); in assay [3], 0.118 µM (active); in assay [4] it was 0.0833 µM (active); in assay [6] it was 0.263 µM (active). Further, the IC50 in assay [7] is 0.105 µM (active). This molecule had an SSMD in assay [10] of -0.17. In assay [10], the cell count was determined as 6790. For the same molecule, the plate-normalised HSF1 focus index in [10] was 0.988 (inactive). Moreover, the viability is 111% (inactive) in assay [11] (at 0.000305 µM, OCI-C5x cells, with rucaparib 10 µM, 100% = cells with rucaparib alone); 132% (inactive) in assay [11] (at 0.000305 µM, OCI-C5x cells, without rucaparib); 106% (inactive) in assay [11] (at 0.000305 µM, OCI-P5x cells, with rucaparib 20 µM, 100% = cells with rucaparib alone); 121% (inactive) in assay [11] (at 0.000305 µM, OCI-P5x cells, without rucaparib); 112% (inactive) in [11] (at 0.00122 µM, OCI-C5x cells, with rucaparib 10 µM, 100% = cells with rucaparib alone); 130% (inactive) in [11] (at 0.00122 µM, OCI-C5x cells, without rucaparib). For the same molecule, the viability in assay [11] (at 0.00122 µM, OCI-P5x cells, with rucaparib 20 µM, 100% = cells with rucaparib alone) was 106% (inactive); in assay [11] (at 0.00122 µM, OCI-P5x cells, without rucaparib) it was 111% (inactive); in assay [11] (at 0.00488 µM, OCI-C5x cells, with rucaparib 10 µM, 100% = cells with rucaparib alone), 126% (inactive); in [11] (at 0.00488 µM, OCI-C5x cells, without rucaparib), 129% (inactive); in assay [11] (at 0.00488 µM, OCI-P5x cells, with rucaparib 20 µM, 100% = cells with rucaparib alone), 104% (inactive); in assay [11] (at 0.00488 µM, OCI-P5x cells, without rucaparib), 116% (inactive). Also, the viability was 122% (inactive) in assay [11] (at 0.0195 µM, OCI-C5x cells, with rucaparib 10 µM, 100% = cells with rucaparib alone); 128% (inactive) in [11] (at 0.0195 µM, OCI-C5x cells, without rucaparib); 96.7% (active) in [11] (at 0.0195 µM, OCI-P5x cells, with rucaparib 20 µM, 100% = cells with rucaparib alone); 116% (inactive) in [11] (at 0.0195 µM, OCI-P5x cells, without rucaparib); 88.7% (active) in [11] (at 0.0781 µM, OCI-C5x cells, with rucaparib 10 µM, 100% = cells with rucaparib alone); 103% (inactive) in assay [11] (at 0.0781 µM, OCI-C5x cells, without rucaparib). Also, the viability in [11] (at 0.0781 µM, OCI-P5x cells, with rucaparib 20 µM, 100% = cells with rucaparib alone) was 101% (inactive); in assay [11] (at 0.0781 µM, OCI-P5x cells, without rucaparib) it was 80.5% (active); in assay [11] (at 0.313 µM, OCI-C5x cells, with rucaparib 10 µM, 100% = cells with rucaparib alone), 30.3% (active); in assay [11] (at 0.313 µM, OCI-C5x cells, without rucaparib) it was 22.4% (active); in assay [11] (at 0.313 µM, OCI-P5x cells, with rucaparib 20 µM, 100% = cells with rucaparib alone) it was 22% (active); in assay [11] (at 0.313 µM, OCI-P5x cells, without rucaparib), 4.33% (active). Also, the viability is 7.48% (active) in [11] (at 1.25 µM, OCI-C5x cells, with rucaparib 10 µM, 100% = cells with rucaparib alone); 6.01% (active) in [11] (at 1.25 µM, OCI-C5x cells, without rucaparib); 2.76% (active) in [11] (at 1.25 µM, OCI-P5x cells, with rucaparib 20 µM, 100% = cells with rucaparib alone); 1.33% (active) in assay [11] (at 1.25 µM, OCI-P5x cells, without rucaparib); 1.81% (active) in assay [11] (at 5 µM, OCI-C5x cells, with rucaparib 10 µM, 100% = cells with rucaparib alone); 1.62% (active) in [11] (at 5 µM, OCI-C5x cells, without rucaparib). For the same molecule, the viability in assay [11] (at 5 µM, OCI-P5x cells, with rucaparib 20 µM, 100% = cells with rucaparib alone) was 1.18% (active); in assay [11] (at 5 µM, OCI-P5x cells, without rucaparib), 0.837% (active).

As a reminder, the AC50 is the midpoint of the concentration-response curve, whichever way the signal moves. What is called IC50 is the concentration needed to halve the response being measured. As usually defined, the viability is a read-out of living cells in per cent, often relative to untreated cells.

For the origin of these results see PubChem BioAssay.
